Screening data: PubChem, National Center for Advancing Translational Sciences (NCATS)
FLuc inh – Photinus pyralis luciferase inhibition. P08659. purified P. pyralis luciferase, luminescence, biochemical. Potency, µM (top dose mostly 115 µM), usual class: inhibitors. 2.5% of 76,000 active. AID 1347043; note: nearly all actives have a fitted effect of over 65% in size
Target sequence (P08659 whole entry, looked up): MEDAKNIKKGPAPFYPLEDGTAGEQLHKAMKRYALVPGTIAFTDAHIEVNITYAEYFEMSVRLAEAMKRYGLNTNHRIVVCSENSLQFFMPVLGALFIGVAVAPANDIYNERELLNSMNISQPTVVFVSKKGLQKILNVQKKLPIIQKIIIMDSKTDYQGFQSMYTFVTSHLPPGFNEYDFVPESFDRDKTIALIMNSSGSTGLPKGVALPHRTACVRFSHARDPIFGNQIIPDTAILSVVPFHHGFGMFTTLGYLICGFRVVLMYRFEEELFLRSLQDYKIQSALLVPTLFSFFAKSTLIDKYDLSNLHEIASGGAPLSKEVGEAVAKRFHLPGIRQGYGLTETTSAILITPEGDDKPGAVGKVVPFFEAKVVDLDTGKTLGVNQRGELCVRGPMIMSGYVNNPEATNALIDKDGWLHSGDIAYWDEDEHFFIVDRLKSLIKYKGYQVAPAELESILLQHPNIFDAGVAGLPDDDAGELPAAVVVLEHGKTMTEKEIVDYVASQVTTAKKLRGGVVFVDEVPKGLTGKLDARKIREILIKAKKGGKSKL
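Luminescence read by CCD imaging after purified firefly luciferase (10nM final) was added to substrate buffer holding 10uM D-luciferin and 10uM ATP, pH 7.5, pre-dosed with compound.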
NPR1 antag – antagonists of human natriuretic peptide receptor Npr1; P16066; HEK293 hNpr1 GloSensor cGMP, ANP-stimulated luminescence; Potency, µM (highest dose often 46.3 µM), inactives show at the highest dose activity change, negative = inhibition, actives largely listed as inhibitors; 1.6% of 76,000 active; calls by dose curve; note: nearly all actives have a fitted effect of over 60% in size
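HEK293 cells stably expressing human Npr1 and cGMP GloSensor pGS-40F, loaded 2 h with 2% GloSensor reagent, given compound 30 min at room temperature. Luminescence read before and 20 min after 0.1 nM hNppA.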
3T3 cytotox – kills NIH 3T3 cells; NIH 3T3 viability, CellTiter-Glo ATP luminescence, 48-72 h; Potency, µM (titrated, usually from 96.7 µM), without a hit: at the top dose activity change, negative = cytotoxicity, actives largely listed as inhibitors; 4.3% of 94,000 active; note: nearly all actives have a fitted effect of over 55% in size
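Viability of NIH 3T3 cells after 48 or 72 hr compound treatment at 37 °C was assessed by CellTiter-Glo, with luminescence imaged following a 10 min room-temperature step.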
HEK293 tox – cytotoxic compounds in HEK 293 cells; HEK 293 viability, ATP luminescence (CellTiter-Glo), 48-72 h; Potency, µM (titrated, usually from 115 µM), inactives show top-dose activity change, negative = cytotoxicity, most hits filed as inhibitors; 6.6% of 94,000 active; note: nearly all actives have a fitted effect of over 60% in size
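250 HEK 293 cells/well; compound by pintool; incubated 48 or 72 hr at 37 degree Celsius; CellTiter-Glo added, 10 min RT, luminescence imaged.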
An asterisk follows results filed as active; i = inactive; ? = inconclusive; . = no result shown; [ ] = another dose, or the depositor's remark. Shown are actives, neighbours in structure and some others; about 11% of the full set was active somewhere. Unless noted, calls come from the whole dose curve; as a rule, active = well fitted curve in the direction sought with a large enough effect; inconclusive = small, poorly fitted or top-dose-only effect, or another doubt; inactive = no such curve, though single readings can be large; an effect the other way counts as inactive or inconclusive. % is set by controls: 0 for no effect and ±100 for the full control effect; potency is the fitted concentration of half-maximal effect.

SMILES	FLuc inh	NPR1 antag	3T3 cytotox	HEK293 tox
O=C1NCC(=O)N2CC3(CCN(C(=O)C4CCCCC4)CC3)CC12 (stereo unspecified)	.	.	-6%	i
CS(=O)(=O)N1CCCN(C(=O)Cc2ccc(OC(F)(F)F)cc2)c2ccccc21	i	-1%	?	?
CCN(CC)C(=O)CCc1c(C)nn(-c2ccccc2C)c1Oc1cccc(F)c1	i	-16%	?	40µM*
C[S+](=O)([O-])N1CCC(C(=O)N2CCCC(c3nc4ccncc4[nH]3)C2)CC1 (stereo unspecified)	.	.	-12%	-1%
CCC1(O)CCC12CCN(C(=O)CCC1CCCC1)CC2 (stereo unspecified)	.	.	-23%	?
Cc1ccc(-c2cc(N3CCCN(C(=O)c4cccn4C)CC3)n[nH]2)cc1C	i	0%	?	?
COc1ccc(NC(=O)[C@@H]2C[C@H](c3ccc(F)cc3)N(Cc3csc(C)n3)C2)cn1	i	-3%[70.6 µM]	?	?
COC(=O)c1ccc2nc(C[C@@H]3C[C@@H](C(C)C)[C@H](CNC(=O)C4CCC4)C=C3C)[nH]c2c1	i	-13%	?	?
COc1ccc(NC(=O)Cc2c[nH]c3ncc(-c4ccccc4)cc23)cc1	i	-26%[70.6 µM]	?	-16%[172 µM]
COc1ccc(-c2nnc([C@H]3CCN(S(=O)(=O)Cc4ccccc4)C3)o2)cc1	50µM*	-3%[70.6 µM]	?	?
c1cncc(Nc2cc3c(cn2)CN(Cc2ccc4[nH]ccc4c2)CCN3)c1	40µM*	-23%[70.6 µM]	?	89µM*
Cc1ncccc1C(=O)N1CCCCCC1c1nnc(-c2ccccc2)o1 (stereo unspecified)	.	.	-13%	-13%
CC1(COc2ccccc2)COc2ccc(C(=O)N3CCN(c4ccccn4)CC3)cc2N1 (stereo unspecified)	i	-12%	?	?
CNc1nccc(N2CCC(CC(=O)NCCC(C)C)CC2)n1	i	6%	?	32µM*
COc1ccc(CN2CCC3(CC2)CC(c2cccc(C(F)(F)F)c2)=NO3)cc1	i	2%	?	50µM*
Cn1c2c(c3ccccc31)CN(C(=O)Nc1ccc(Cl)cc1Cl)CC2	25µM*	-19%	?	?
COc1ccc(NC(=O)c2ccc(CN3C(=O)NC4(CCOCC4)C3=O)cc2)cc1	28µM*	-24%	-9%	-24%
O=C(O)c1ccc(CN2CC(COc3ccccc3)C3(C2)CN(c2ccccc2)C3)cc1 (stereo unspecified)	i	-22%[70.6 µM]	-22%[138 µM]	?
Cc1cc(Cl)ccc1-n1nc(C)c([C@@H]2C=C[C@@H](NC(=O)c3ccc(N(C)C)cc3)C2)c1C	18µM*	?	?	?
O=C(NC1CCCCC1)c1ccc2nnc(-c3cc(C(F)(F)F)cc(C(F)(F)F)c3)n2c1	.	.	32µM*	35µM*
COc1ccc(CC(=O)NCCNC(=O)c2cccc(-c3ncccc3C#N)c2)cc1	.	.	-16%	2%
COc1ccc(CCNC(=O)C2CN(C3CCCC3)C(=O)N2)cc1 (stereo unspecified)	.	.	-2%[138 µM]	i
C[S+](=O)([O-])NCCn1ccc2cc(OC3CCN(C(=O)C4CCCC4)CC3)cnc21	i	-27%[70.6 µM]	100µM*	?
O=C(NCCCc1ccccc1)c1n[nH]c2c1CN(C(=O)c1ccc(F)cc1)CC2	i	3%	28µM*	?
O=C(NCCCN1CCCC1)c1ccc(-c2ccc(N3CCCCC3)nc2)cc1	?	0%	?	?
SMILES	FLuc inh	NPR1 antag	3T3 cytotox	HEK293 tox
CNC(=O)CCn1ncc2cc(OC3CCc4cccc(-c5ccccc5)c43)ccc21 (stereo unspecified)	i	-24%[70.6 µM]	?	?
NCCCC(=O)N1CCC2(CC1)CN(C(=O)c1ccc(Cl)cc1)CCO2	.	.	32µM*	3%
Cc1c(CN(C)Cc2cccc(C(=O)Nc3ccc(C#N)cc3)c2)cnn1C	i	-12%	-29%	50µM*
Fc1ccc(-c2ccc3ncc(Nc4ccncc4)n3n2)cc1	i	-2%[70.6 µM]	?	100µM*
COc1ccccc1-c1[nH]ncc1CN1CCCCCNC(=O)CC1c1ccccc1 (stereo unspecified)	i	-15%	?	?
CN1CCC2(C1)CN(CC1CCOCC1)c1ccc(C(=O)NCCOc3ccccc3)cc12 (stereo unspecified)	i	-1%	32µM*	?
CCC(=O)N1CCC(=O)N(CCC#N)C[C@H]2COc3ccccc3[C@H]21	.	.	-21%	?
